Results as given in the supplement of paper PMC12350171.
Counter-ions that a name gives are not always drawn. Values without a mark were called inactive.

Key:
Details in all cases: 20 µM
[1] = test system: Salmonella enterica typhimurium; assay: growth AUC normalised to DMSO control (fraction of control); higher = less growth inhibition, active = hit call of the paper
Outline: (§1)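 For the AUC endpoint, growth curves were integrated by the trapezoidal rule up to the exponential-to-stationary transition and normalised to DMSO controls on the same plate. The curves came from OD578 readings taken hourly for 24 h, in three biological replicates. Pathogens had been passaged anaerobically twice and inoculated at an OD578 of 0.01 into pre-reduced mGAM plates carrying 20 μM compound and 1% DMSO, sealed with breathable membranes. Medium for Haemophilus parainfluenzae also contained hemin and NAD.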

Shigella flexneri = assay: as above
Outline: as §1

Vibrio cholerae = assay: as above
Outline: as §1

[2] = test system: Yersinia pseudotuberculosis; assay: as above
Outline: as §1

P. vulgatus RND KO = assay: growth AUC normalised to DMSO control (median) (fraction of control); higher = less growth inhibition, active = hit call of the paper
Outline: (§2)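 Strains were passaged twice overnight without oxygen, then grown in mGAM in 96-well plates with each approved-drug library compound at 20 μM and 1% DMSO, starting at OD578 0.01. OD578 was read hourly for 24 h inside an anaerobic incubator. Curves were truncated at entry into stationary phase, and the trapezoidal-rule area under the curve was normalised to same-plate vehicle wells. The value is the median across three biological replicates.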

P. vulgatus WT = assay: as above
Outline: as §2

[3] = test system: S. enterica typhimurium WT; assay: as above
Outline: as §2

[4] = test system: S. enterica typhimurium tolC KO; assay: as above
Outline: as §2
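Throughout, for growth AUC normalised to DMSO control (median): active when median AUC fell below 0.1.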

| SMILES | growth AUC normalised to DMSO control [1] | growth AUC normalised to DMSO control (Shigella flexneri) | growth AUC normalised to DMSO control (Vibrio cholerae) | growth AUC normalised to DMSO control [2] | growth AUC normalised to DMSO control (P. vulgatus RND KO) | growth AUC normalised to DMSO control (P. vulgatus WT) | growth AUC normalised to DMSO control [3] | growth AUC normalised to DMSO control [4] |
| --- | --- | --- | --- | --- | --- | --- | --- | --- |
| CCCC1C(=O)N2C(N(C)C)=Nc3ccc(C)cc3N2C1=O (centres undefined) [Azapropazone] | 0.983 | 0.96 | 0.958 | 0.964 | 0.993 | 1 | 1 | 0.995 |
| O=S(=O)(O)CCS [Coenzyme M] | 1 | 1.02 | 1.01 | 0.997 | 1.01 | 1.01 | 1.01 | 1 |
| N=c1nc(N2CCCCC2)cc(N)n1O [Minoxidil] | 1 | 1.03 | 1.01 | 0.974 | 0.992 | 1.01 | 0.981 | 1.01 |
| CNC(C)CCC=C(C)C (centres undefined) [Isometheptene mucate] | 0.988 | 0.995 | 1.01 | 1 | 1.01 | 1.02 | 1.01 | 1 |
| CCOC(=O)[C@H](CCc1ccccc1)N[C@H]1CCc2ccccc2N(CC(=O)O)C1=O [Benazepril hydrochloride] | 0.981 | 0.996 | 1.01 | 0.975 | 1 | 1 | 1 | 1 |
| CN(C)C/C=C(/c1ccc(Br)cc1)c1cccnc1 [Zimelidine dihydrochloride monohydrate] | 0.996 | 0.999 | 1 | 1.03 | 1.04 | 1.04 | 1.02 | 0.983 |
| CC(C)(C)NCC(O)c1cc(O)cc(O)c1 (centres undefined) [Terbutaline hemisulfate] | 1.02 | 1.03 | 1.07 | 1 | 1.06 | 1.06 | 1.01 | 1.01 |
| CN(C)C(=O)C(CCN1CCC(O)(c2ccc(Cl)cc2)CC1)(c1ccccc1)c1ccccc1 [Loperamide hydrochloride] | 0.997 | 0.972 | 0.981 | 0.988 | 1 | 1.01 | 1 | 0.987 |
| COc1cc(C)c(/C=C/C(C)=C/C=C/C(C)=C/C(=O)O)c(C)c1C [Acitretin] | 0.995 | 1.02 | 0.985 | 0.99 | 0.944 | 0.956 | 1 | 0.998 |
| NNC(=O)c1ccncc1 [Isoniazid] | 1.02 | 1.04 | 1.05 | 0.942 | 1.04 | 1.07 | 1.01 | 0.989 |
| C=C1c2c(Cl)ccc(O)c2C(O)=C2C(=O)[C@]3(O)C(O)=C(C(N)=O)C(=O)[C@@H](N(C)C)[C@@H]3[C@@H](O)[C@H]12.O=C(O)c1cc(S(=O)(=O)O)ccc1O [Meclocycline sulfosalicylate] | 0.00503 (active) | 0.015 (active) | 0.0396 (active) | 0.0398 (active) | 0.0142 (active) | 0.022 (active) | 0.0103 (active) | 0.00967 (active) |
| Nc1ccc(C(=O)O)c(O)c1 [Aminosalicylic acid] | 1.03 | 1.01 | 0.988 | 0.962 | 1.02 | 1 | 1.01 | 1.01 |
| Cc1c(N)c(=O)n(-c2ccccc2)n1C [Ampyrone] | 0.996 | 0.998 | 0.965 | 0.986 | 1.04 | 1 | 1 | 1 |
| OCCN1CCN(CCCN2c3ccccc3Sc3ccc(Cl)cc32)CC1 [Perphenazine] | 0.99 | 0.975 | 0.91 | 1.01 | 1.01 | 0.989 | 1 | 0.929 |
| CN(C)c1nc(N(C)C)nc(N(C)C)n1 [Altretamine] | 1.01 | 1.06 | 1.05 | 1.02 | 1.01 | 0.998 | 1 | 0.99 |
| Nc1ncn(C2OC(CO)C(O)C2O)c(=O)n1 (centres undefined) [Azacytidine-5] | 1.02 | 1.04 | 1.02 | 1.04 | 0.999 | 0.996 | 0.977 | 0.963 |
| O=C1NCC2(CCN(CCc3ccccc3)CC2)O1 [Fenspiride hydrochloride] | 0.967 | 0.947 | 0.994 | 0.971 | 0.988 | 0.974 | 1 | 0.993 |
| Cc1ccc2c(c1)c1c3n2CCNC3CCC1 (centres undefined) [Pirlindole mesylate] | 0.988 | 0.999 | 0.993 | 0.964 | 1.02 | 1.03 | 0.998 | 0.992 |
| CN1CCN2c3ncccc3Cc3ccccc3C2C1 (centres undefined) [Mirtazapine] | 0.995 | 1.01 | 1.01 | 1 | 1.03 | 1.02 | 1 | 0.997 |
| C=C1c2cccc(O)c2C(O)=C2C(=O)[C@]3(O)C(O)=C(C(N)=O)C(=O)[C@@H](N(C)C)[C@@H]3[C@@H](O)[C@H]12 [Methacycline hydrochloride] | 0.00318 (active) | 0.0126 (active) | 0.0374 (active) | 0.0389 (active) | 0.0122 (active) | 0.00531 (active) | 0.000703 (active) | 0.00224 (active) |
| CC(C(O)c1ccc(O)cc1)N1CCC(Cc2ccccc2)CC1 (centres undefined) [Ifenprodil tartrate] | 1 | 1.05 | 1.03 | 1 | 1.03 | 1.02 | 1.01 | 1 |
| CC(=O)N(CC(O)CN(C(C)=O)c1c(I)c(C(=O)NCC(O)CO)c(I)c(C(=O)NCC(O)CO)c1I)c1c(I)c(C(=O)NCC(O)CO)c(I)c(C(=O)NCC(O)CO)c1I (centres undefined) [Iodixanol] | 0.977 | 0.943 | 0.99 | 0.977 | 1 | 0.98 | 0.996 | 1 |
| O=C(CCCN1CCC(O)(c2ccc(Br)cc2)CC1)c1ccc(F)cc1 [Bromperidol] | 1.02 | 0.984 | 0.999 | 0.997 | 0.999 | 1.01 | 0.998 | 0.974 |
| CC(C)NCC(O)c1ccc(O)c(O)c1 (single isomer, unassigned; (-)) [(-) Isoproterenol hydrochloride] | 1.01 | 1.03 | 1.05 | 1.02 | 0.979 | 0.967 | 1 | 0.992 |
| COCCOC(=O)C1=C(C)NC(C)=C(C(=O)OC/C=C/c2ccccc2)C1c1cccc([N+](=O)[O-])c1 (centres undefined) [Cilnidipine] | 1.01 | 1.01 | 1.03 | 0.976 | 0.989 | 0.98 | 1.01 | 1.01 |
| Nc1ccc(S(=O)(=O)Nc2ccccn2)cc1 [Sulfapyridine] | 0.986 | 0.95 | 0.984 | 0.994 | 1.01 | 1 | 0.998 | 1 |
| Cc1cccc(Nc2ccncc2S(=O)(=O)NC(=O)NC(C)C)c1 [Torsemide] | 1 | 1.04 | 1.01 | 1.01 | 1.04 | 1.05 | 1.01 | 1 |
| CS(=O)(=O)c1ccc([C@@H](O)[C@@H](CO)NC(=O)C(Cl)Cl)cc1 [Thiamphenicol] | 0.408 (active) | 0.0249 (active) | 0.037 (active) | 0.866 (active) | 0.0183 (active) | 0.0102 (active) | 0.509 | 0.281 |
